CYP2C9 activ – human CYP2C9 activators, primary screen, biochemical, luminescence; Cytochrome P450 2C9 (Homo sapiens), P11712; recombinant CYP2C9, luciferin-H conversion; active compounds read high; factor 1 = untreated enzyme, 0 = blocked; activation factor at 5 µM; hit rate 1.4% among 96,000; AID 1024, 2008;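 active means activation factor of 2 or more for CYP2C9 at a 5 µM dose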;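 further: 0 = sulfaphenazole-blocked wells and 1 = vehicle-only wells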
CYP2C19 inh – blockers of cytochrome P450 2C19 activity – biochemical, luminescence, ADME assay, primary screen; P33261; CYP2C19 Supersomes, luciferin-H EGE luminescence, 30 min; inhibition, % at 5 µM; hit rate 21% among 96,000; AID 778, 2007;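 active means CYP2C19 inhibition above a set limit at 5 µM in the primary screen, cut at about 50% in these data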;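 further: plate controls were negative control wells for no effect and 2.5 mM tranylcypromine positive control for full effect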
Target sequence (P33261 whole entry, looked up): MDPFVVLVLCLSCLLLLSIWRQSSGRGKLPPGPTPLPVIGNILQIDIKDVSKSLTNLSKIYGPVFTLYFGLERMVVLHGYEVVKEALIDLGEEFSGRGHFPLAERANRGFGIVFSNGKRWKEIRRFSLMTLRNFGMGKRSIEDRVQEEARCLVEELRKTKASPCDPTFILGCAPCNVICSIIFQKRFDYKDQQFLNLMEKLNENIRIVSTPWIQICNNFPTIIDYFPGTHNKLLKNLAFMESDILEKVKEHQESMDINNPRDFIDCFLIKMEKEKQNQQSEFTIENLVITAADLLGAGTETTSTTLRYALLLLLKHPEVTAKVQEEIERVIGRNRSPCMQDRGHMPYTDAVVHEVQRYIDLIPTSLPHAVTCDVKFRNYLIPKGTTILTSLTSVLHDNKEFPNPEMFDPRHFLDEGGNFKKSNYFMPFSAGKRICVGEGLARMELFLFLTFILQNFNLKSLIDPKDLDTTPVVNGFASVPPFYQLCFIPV
CYP2C9 inh – blockers of cytochrome P450 2C9 activity – biochemical, luminescence, ADME assay, primary screen. P11712. inhibition, % at 5 µM. hit rate 20% among 96,000. CYP2C9 Supersomes, luciferin-H conversion;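 active means blocking of liver enzyme CYP2C9 beyond about 50% at 5 µM, limit read from the data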
sEH activator – soluble epoxide hydrolase activators, primary screen, biochemical, human sEH. purified human sEH enzymatic activity, activator screen. activation, % at 2 µM. hit rate 0.04% among 91,000. Bifunctional epoxide hydrolase 2 (Homo sapiens), P34913; in the data active means activation above about 37%
CYP2C19 activ – human CYP2C19 activators, primary screen, biochemical, luminescence; Cytochrome P450 2C19 (Homo sapiens), P33261; recombinant CYP2C19, luciferin-H EGE luminescence; active compounds read high; 0 = fully inhibited enzyme, 1 = untreated enzyme; activation factor at 5 µM; 96,000 tested, under 10 active;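 active means activation factor of at least 2 at 5 µM in the primary screen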;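 further: 0 = wells with 2.5 mM tranylcypromine and 1 = vehicle-only wells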
sEH inhibitor – soluble epoxide hydrolase inhibitors, primary screen, biochemical, human sEH; recombinant human sEH enzymatic activity assay; inhibition, % at 2 µM; hit rate 0.34% among 91,000; AID 707, 2007; in the data active means inhibition above about 80%
* marks the source's active call; other numbers are inactive results. Shown are actives, neighbours in structure and some others; about 27% of the full set was active somewhere.

Results for O=C(Nc1cc(Cl)ccc1O)c1snnc1-c1ccccc1 ?
CYP2C9 activ: 0.2; CYP2C19 inh: 51.9*; CYP2C9 inh: 83.4*; sEH activator: 9.6; CYP2C19 activ: 0.5; sEH inhibitor: -8.4

How did O=C(CSc1nc2ccccc2o1)Nc1ccccc1N1CCOCC1 do in these assays?
CYP2C9 activ: 0.1; CYP2C19 inh: 91.9*; CYP2C9 inh: 94.7*; sEH activator: 3.9; CYP2C19 activ: 0.1; sEH inhibitor: -4.6

Results for COC(=O)C1CCN(C(=O)COc2cc3sc(C)nc3c3sccc23)CC1 ?
CYP2C9 activ: 1.1; CYP2C19 inh: 21.9; CYP2C9 inh: -11.1; sEH activator: -12.2; CYP2C19 activ: 0.8; sEH inhibitor: 11.8

What do the screens show for `O=C(CCCOc1ccc(Cl)cc1Cl)NCC1CCCO1` (configuration not stated)?
sEH activator: -8.9; sEH inhibitor: 12.1

What do the screens show for `O=C(CCN1C(=O)c2ccccc2C1=O)Nc1sc2c(c1C(=O)NCc1ccco1)CCCC2`?
CYP2C9 activ: 0.1; CYP2C19 inh: 75.9*; CYP2C9 inh: 92.1*; sEH activator: 14.3; CYP2C19 activ: 0.2; sEH inhibitor: -11.8

Results for O=C1C2CCCN2C(c2ccc(Cl)cc2)N1c1nccs1 (configuration not stated) ?
sEH activator: 8.0; sEH inhibitor: -9.7

What do the screens show for `Cc1ccc(-n2nc(C(=O)NCc3ccc(C)o3)c3c4ccccc4n(C)c3c2=O)cc1`?
CYP2C9 activ: 0.9; CYP2C19 inh: -2.3; CYP2C9 inh: 6.9; sEH activator: 3.7; CYP2C19 activ: 1; sEH inhibitor: -6.8

What do the screens show for `C=CCn1c(O)c(C(CC)=Nc2ccccc2NC(=O)CC)c(=O)[nH]c1=O`?
CYP2C9 activ: 0.4; CYP2C19 inh: 71.5*; CYP2C9 inh: 59.9*; sEH activator: 5.1; CYP2C19 activ: 0.3; sEH inhibitor: -3.8

Results for CC(C)CCNC(=O)C(c1ccco1)N(Cc1ccccc1)C(=O)c1snc(C(N)=O)c1N (configuration not stated) ?
CYP2C9 activ: 0.8; CYP2C19 inh: 49.4; CYP2C9 inh: 23.7; CYP2C19 activ: 0.5

Results for Cc1onc(-c2ccccc2Cl)c1C(=O)N1CCN(c2nc3ccccc3s2)CC1 ?
CYP2C9 activ: 0.1; CYP2C19 inh: 96.3*; CYP2C9 inh: 91.6*; CYP2C19 activ: 0

What do the screens show for `CC1(C)NC(=O)NC2(C)NC(=O)NC(C)(C)C12` (configuration not stated)?
CYP2C9 activ: 1.2; CYP2C19 inh: -11.9; CYP2C9 inh: -15.6; sEH activator: 2.2; CYP2C19 activ: 1.1; sEH inhibitor: -0.1

Results for CC12CC3(C)CC(C)(C1)CC(C(=O)Nc1nn[nH]n1)(C2)C3 ?
CYP2C9 activ: 0.9; CYP2C19 inh: 53.6*; CYP2C9 inh: 14.6; sEH activator: -6.9; CYP2C19 activ: 0.5; sEH inhibitor: 9.8

How did CCOC(=O)c1c(C)c(C(=O)NCC2CCCO2)c(C)n1C (configuration not stated) do in these assays?
CYP2C9 activ: 1.6; CYP2C19 inh: 7.1; CYP2C9 inh: -64.8; sEH activator: -11.6; CYP2C19 activ: 0.9; sEH inhibitor: 11.5

Results for CN1CCN(C2=C(Cl)C(=O)N(c3ccc(Cl)cc3)C2=O)CC1 ?
CYP2C9 activ: 0.4; CYP2C19 inh: 87.7*; CYP2C9 inh: 56.2*; CYP2C19 activ: 0.1

How did C=CCc1ccc(OCCCCN2CC(C)OC(C)C2)c(OC)c1 (configuration not stated) do in these assays?
CYP2C9 activ: 0.9; CYP2C19 inh: 30.7; CYP2C9 inh: 13.9; sEH activator: 4.3; CYP2C19 activ: 0.7; sEH inhibitor: -6.3

Results for Cc1[nH]c2ccccc2c1-c1nc2ccccc2[nH]1 ?
CYP2C9 activ: 0.3; CYP2C19 inh: 39.2; CYP2C9 inh: 67.6*; CYP2C19 activ: 0.6

How did Cc1[nH]c(=O)c(C#N)c(C)c1Br do in these assays?
CYP2C9 activ: 1.1; CYP2C19 inh: -5.0; CYP2C9 inh: -11.5; CYP2C19 activ: 1.1

Results for Cc1cc(C(=O)O)c(C)n1-c1ccccc1 ?
CYP2C9 activ: 0.4; CYP2C19 inh: 21.8; CYP2C9 inh: 64.6*; sEH activator: -0.6; CYP2C19 activ: 0.8; sEH inhibitor: -0.2

How did CCOC(=O)C(Cc1cc(C(C)=O)ccc1OC(C)C)C(=O)OCC do in these assays?
CYP2C9 activ: 0.4; CYP2C19 inh: 60.4*; CYP2C9 inh: 61.2*; sEH activator: 11.5; CYP2C19 activ: 0.4; sEH inhibitor: -11.4

What do the screens show for `O=C(NC1CCCCC1)c1ccccc1NC(=O)C1CC1`?
sEH activator: 12.8; sEH inhibitor: -8.1

Results for Fc1ccccc1OCCCN1CCOCC1 ?
CYP2C9 activ: 1.3; CYP2C19 inh: 6.5; CYP2C9 inh: -29.0; CYP2C19 activ: 0.9

Results for COc1ccc(CCNC(=O)C2CCN(S(=O)(=O)c3cccc4nonc34)CC2)cc1OC ?
CYP2C9 activ: 0.8; CYP2C19 inh: 27.1; CYP2C9 inh: 17.8; sEH activator: -14.1; CYP2C19 activ: 0.7; sEH inhibitor: 15.7

Results for CC(C)CN(CC(C)C)S(=O)(=O)N1CCC(C(=O)NCCc2ccc(Cl)cc2)CC1 ?
CYP2C9 activ: 0.5; CYP2C19 inh: 54.5*; CYP2C9 inh: 53.5*; sEH activator: -68.6; CYP2C19 activ: 0.5; sEH inhibitor: 67.7

How did Cc1ccc(-n2c(Cc3cccn3C)nnc2SCC(=O)Nc2cc(C)on2)cc1 do in these assays?
CYP2C9 activ: 0.9; CYP2C19 inh: 2.5; CYP2C9 inh: 5.1; CYP2C19 activ: 1

What do the screens show for `COc1ccc(-n2nc3c(c2NC(=O)c2c(-c4ccccc4Cl)noc2C)CS(=O)(=O)C3)cc1`?
CYP2C9 activ: 0.2; CYP2C19 inh: 49.6; CYP2C9 inh: 82.5*; sEH activator: -9.2; CYP2C19 activ: 0.5; sEH inhibitor: 10.5

Results for COc1ccccc1NS(=O)(=O)c1ccccc1C#N ?
CYP2C9 activ: 2.7*; CYP2C19 inh: 57.8*; CYP2C9 inh: -173.9; sEH activator: -3.8; CYP2C19 activ: 0.4; sEH inhibitor: 3.3

Assay outcomes deposited in PubChem BioAssay by several laboratories.
